# TDP1 cell noCPT: qHTS for Inhibitors of human tyrosyl-DNA phosphodiesterase 1 (TDP1): qHTS in cells in absence of CPT; DT40 Tdp1-/- hTDP1 cells, no CPT, ATP luminescence, 48 h; Potency, µM (series often up to 46.2 µM), for inactives: at the highest dose activity change, negative = growth inhibition, actives largely listed as inhibitors; 420,000 tested, 15% active; also: potency is read from the fitted curve at half-maximal effect; nearly all actives have a fitted effect of over 55% in size
#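 Stably hTDP1-transfected Tdp1-null chicken DT40 cells were treated with library compounds minus camptothecin and grown for at least 48 hr at 37 °C, after which cellular ATP was quantified by luminescence.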
# HT1080 IDH1KD tx: kills HT-1080 cells with IDH1 knockdown; Potency, µM (doses to about 46.1 µM), for the others: at the highest dose activity, negative = toxicity, most hits filed as cytotoxic; HT-1080 IDH1 knockdown viability, ATP luminescence, 48 h; 360,000 tested, 2% active;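 also: potency is read from the fitted curve at half-maximal effect; 0% = DMSO wells and -100% = cell-free medium wells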
#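 % activity derives from luminescence (CellTiter-Glo), normalised to DMSO and no-cell wells. HT-1080-IDH1KD cells, 750/well, had 48 h compound exposure at 37 °C.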
# HT1080-NT tox: kills 2HG-producing HT-1080-NT fibrosarcoma cells. HT-1080-NT fibrosarcoma viability, CellTiter-Glo ATP luminescence, 48 h. Potency, µM (titrated, usually from 46.1 µM), for inactives: at the highest dose activity, negative = less viability, most hits filed as cytotoxic. 360,000 tested, 1.6% active;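 also: NT is the 2HG producing partner of a matched IDH1 knockdown line; potency is read from the fitted curve at half-maximal effect; 0% = DMSO-treated cells and -100% = media-only wells without cells; nearly all actives have a fitted effect of over 55% in size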
#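 Toxicity toward the 2HG-producing NT line was scored as %Activity, normalised to DMSO and no-cell wells, from CellTiter-Glo luminescence after 48 hours' treatment.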
# IL-1B inflam inh: blocks inflammasome-driven IL-1 beta release | 360,000 tested, 4.7% active | activity change, % at 57.5 µM | THP-1 LPS/ATP IL-1B secretion, AlphaLISA, 16 h; stronger effect = lower value | AID 743279; in the data active = activity change below about -50%; inconclusive = mostly about -30% to -49%
#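 Secreted IL-1B measured by AlphaLISA bead assay after 16 h compound exposure of THP-1 cells; compounds (final up to 57.5 uM) added 1 h before LPS (250 ng/mL) and ATP (1.25 mM) stimulation; lower signal means less secretion.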
# DT40 TDP1 CPT: growth inhibition of DT40 Tdp1-/-;hTDP1 cells with camptothecin (screen for TDP1 inhibitors); chicken DT40 Tdp1-/-;hTDP1 cells + 20 nM CPT, ATP luminescence, 48 h; Potency, µM (top dose mostly 46.2 µM), for inactives: at the top dose activity change, negative = growth inhibition, usual class: inhibitors; 420,000 tested, 12% active; AID 686979; also: potency is read from the fitted curve at half-maximal effect; nearly all actives have a fitted effect of over 55% in size
#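 Chicken DT40 Tdp1-/- cells stably complemented with human TDP1 were seeded at 400 cells/well in medium containing 20 nM camptothecin, exposed to pin-transferred compounds, and grown at 37 °C for at least 48 hr. Viability was read as ATP luminescence.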
# The depositor's hits bear a star; i = inactive; ? = inconclusive; · = no result given; ! = not active in a repeat; [ ] = remark or other dose. This is a sample that favours compounds with a hit; in the whole collection about 19% have one here. Unless noted, calls follow the shape of the dose curve; as a rule, active = well fitted curve in the direction sought with a large enough effect; inconclusive = small, poorly fitted or top-dose-only effect, or another doubt; inactive = no such curve, though single readings can be large; an effect the other way counts as inactive or inconclusive. Unless noted, % is scaled to controls: 0 for no effect and ±100 for the full control effect.
SMILES,TDP1 cell noCPT,HT1080 IDH1KD tx,HT1080-NT tox,IL-1B inflam inh,DT40 TDP1 CPT
O=S(Cc1ccc(Br)cc1)Cc1nnc(SCc2c(F)cccc2Cl)n1-c1ccccc1 (centres undefined),9.2µM*,-24%,-5%,-62*,15µM*
COc1ccc2c(c1)c(CC(=O)Nc1cccc(S(N)(=O)=O)c1)c(C)n2C(=O)c1ccc(Cl)cc1,?,?,?,-15,?
CCN(Cc1ccccc1)C(=O)c1oc2ccc(S(=O)(=O)N3CCOCC3)cc2c1C,-26%,-17%,-18%,-53*,?
CC12CCC(=O)N1C(C(=O)OCC(=O)Nc1ccc(Cl)c(Cl)c1)CS2 (centres undefined),?,0%,-20%,-58*,-19%
Cc1nc(N)sc1C(=O)N/N=C/c1c[nH]c2ccccc12,?,-25%[9.24 µM],?,-55*,?
Nc1c(C(=O)Nc2ccccc2)c2nc3ccccc3nc2n1-c1ccc(O)cc1,2.1µM*,?,?,0,10µM*
CC1(C(=O)NCc2ccc3c(c2)OCO3)CCN1C(=O)C1(c2ccc(Cl)cc2)CC1 (centres undefined),?,-12%,1%,-6,?
COc1ccccc1-c1nn(CCC(=O)Nc2cccc(C(C)=O)c2)c2nc(C)cc(C)c12,16µM*,·,·,·,?
CCc1nc2ccc(C(=O)NCc3ccc(OC)cc3)cn2c1N(CCC(C)C)CCN(C)C,16µM*,?,?,-15,?
Cc1c(-c2ccc(Cl)cc2)c(=O)oc2ccc(OC(=O)N3CCOCC3)cc12,21µM*,·,·,·,?
CN(CC(=O)Nc1ccc(Cl)c(C(F)(F)F)c1)C(=O)CNC(=O)C1CCCCC1,16µM*,-3%,0%,10,?
CCn1c(CNc2ccc(C(=O)O)cc2)nc2ccccc21,?,?,6%,36,?
COc1ccc(NC(=O)Nc2ccc3c(c2)C(=O)N([C@@H](C)CO)C[C@@H](C)[C@@H](CN(C)S(=O)(=O)c2cccs2)O3)cc1,?,-4%,-6%,-21,?
O=C1C=C(c2n[nH]nc2-c2ccccc2)C[C@@H](c2ccc(F)cc2)C1,16µM*,-3%,0%,-18,?
CCOCCCNS(=O)(=O)c1ccccc1,-18%,-20%,0%[9.24 µM],0,-5%
O=C(NCc1ccccc1)C(C(=O)c1ccc(F)cc1)n1ccccc1=O (centres undefined),-21%,7%,-4%,-4,?
CC(C)N1CCN(Cc2cc3ccccc3[nH]2)CC1CCO (centres undefined),-7%,7%,0%,-9,14%
COc1ccc(N2CCN(C(=O)c3sc4ncn(CC(=O)N5CCCCC5C)c(=O)c4c3C)CC2)cc1 (centres undefined),-24%,-9%,-2%,3,?
Cc1noc(C)c1C(=O)N1CCc2ccccc21,-4%,-11%,-13%,24,-19%
Clc1cccc(Cl)c1C[n+]1cccc2ccccc21,2.1µM*,?,?,-7,2.1µM*
O=S(=O)(c1cccc(NC(=S)N2CCN(c3ccccc3)CC2)c1)C(F)F,16µM*,1%,-1%,-15,13µM*
CCN(CC(=O)Nc1ccc2c(c1)OCCO2)C(=O)/C=C/c1cc(Br)ccc1OC,?,-1%,5%,?,?
CC(C)c1ccc(/C=C(\C#N)c2nc(-c3ccc(O)cc3)cs2)cc1,2.6µM*,·,·,·,3.3µM*
Cc1cc(C)c(NC(=O)CN(C2CCCCC2)C2CCCCC2)c(C)c1,16µM*,4%,4%,-4,23µM*
Cc1ccnc2nc(C(=O)OCC(=O)NCc3cccc(Cl)c3)nn12,3%,7%,12%,-1,4%
SMILES,TDP1 cell noCPT,HT1080 IDH1KD tx,HT1080-NT tox,IL-1B inflam inh,DT40 TDP1 CPT
O=C(CSc1nc2ccccc2[nH]1)Nc1ccc(N2CCOCC2)cc1,12µM*,1%,9%,-12,12µM*
CCSc1nnc(NC(=O)CSc2nc3c(c(=O)n2C)SC(C)C3)s1 (centres undefined),11µM*,1%,20%,16,15µM*
Cc1cc(C)n(-c2nnc(NC(C)(C)C)nn2)n1,-13%,5%,2%,17,5%
CCOC(=O)C1=CC[C@@H](c2ccccc2)N(S(=O)(=O)c2ccc(C)cc2)[C@H]1/C=C/c1ccccc1,9.2µM*,2%,7%,0,13µM*
COc1ccc(C(=O)N(Cc2nc(-c3ccc(C)cc3)no2)C(C)C)cc1OC,?,-5%,-4%,11,-89%
Cc1ccc(-n2ncc3c(Nc4cccc(C(F)(F)F)c4)ncnc32)cc1C,?,·,·,·,21µM*
CCN(C(=O)CN1C(=O)S/C(=C\C=C\c2ccccc2)C1=O)C1CCS(=O)(=O)C1 (centres undefined),1.5µM*,0%,1%,-26,1.8µM*
CCC(NC(=O)c1ccc2nc(Cc3ccc(OC)cc3)oc2c1)c1ccncc1 (centres undefined),3.7µM*,21µM*,?,-17,7.3µM*
COc1ccc(C(=O)CSc2ccc(-c3ccccc3)nn2)cc1,?,-2%,1%,22,?
COCCNC(=O)C1(S(=O)(=O)c2ccccc2)CC=CC1,-8%,5%,4%,25,-5%
CCOC(=O)c1ccc(NC(=O)CSc2nnc(NC(=O)c3ccc(S(=O)(=O)N4CCOCC4)cc3)s2)cc1,-5%,0%,0%,-7,?
Fc1ccccc1CSCc1nc2ccccc2[nH]1,?,2%,1%,-3,?
CCN(CC)CCN1CCn2c3c(c4cc(C)ccc42)CCCC31 (centres undefined),23µM*,-20%,?,?,?
COc1ccc(NC(=O)N2CCCC3(CCN(C(=O)c4csnn4)CC3)C2)cc1,-1%,·,·,·,1%
CC(C)C(=O)NCC1CCC2(CCN(Cc3ccc(-c4cccc(Cl)c4)o3)CC2)O1 (centres undefined),?,·,·,·,-24%
CCS(=O)(=O)N1CCc2cc(C(=O)Nc3cccc(C(C)=O)c3)ccc21,18µM*,·,·,·,?
COc1ccc(OC)c(N2CC(O)(c3cccs3)[N+]3=C2SCCC3)c1 (centres undefined),-13%,-1%,-1%,-15,-10%
CCOc1ccc(Nc2ncnc3c2c(-c2ccccc2)cn3-c2cccc(C)c2)cc1,-11%,·,·,·,-10%
